Calls of active or inactive are those of the source.
Test: resazurin metabolic signal in HepG2 cells – cell-based, resazurin fluorescence, 24 h, PK04 Diversity Set, profiling panel (AID 1172); further: test concentration not given here
Conditions: HepG2 viability, higher = more signal

Q: With `Cn1cccc1C(O)C1C=CC2C(=O)NC(=O)C2N1Nc1ccccn1` (centres undefined) as the molecule, how does the z-score read?
A: Its z-score is -1.49.

Q: Which z-score does the source give for `CCCC[C@H]1OB(O)C[C@H]2C1=C(C)C[C@H]1C(=O)N(C)C(=O)[C@H]12` here?
A: Its z-score is -0.539.

Q: With `Cc1ccc(S[C@]2(C(=O)NCC(F)(F)F)CC(=O)N(Cc3ccccc3Cl)[C@@H]2c2ccc(CO)cc2I)cc1` as the molecule, how does the z-score read?
A: Its z-score is 0.305.

Q: For `CC(C)NC(=O)[C@@H]1c2ccccc2C(=O)N(CC23CC4CC(CC(C4)C2)C3)[C@H]1c1ccc(CO)cc1`, which z-score is on record?
A: The z-score was 0.64.

Q: Which z-score does the source give for `CCc1cccc(NC(=O)O[C@H]2[C@H](OC(=O)Nc3ccc4c(c3)OCO4)[C@@H](OC(=O)Nc3ccc4c(c3)OCO4)[C@@H](OC)O[C@@H]2CO)c1` here?
A: Its z-score is 1.

Q: Which z-score does the source give for `CC(C)OC(=O)C=C1C[C@@H](c2ccc(C#N)cc2)O[C@@H](c2ccc(C#N)cc2)O1` here?
A: The z-score was -0.389.

Q: Which z-score does the source give for `COC(=O)C1=CCC(c2cccc(Cl)c2)O1` (centres undefined) here?
A: The z-score was -0.0749.

Q: Which z-score does the source give for `CCCC[C@@H](O)C1=C(C)C[C@H]2C(=O)N(Cc3ccccc3)C(=O)[C@H]2[C@H]1CO` here?
A: The z-score was -0.31.

Test: budding yeast growth changes without added modifier – OD600, strain BY4716, 24 h, basal condition, primary screen (AID 1173)
Conditions: S. cerevisiae BY4716 growth, OD600, 24 h; higher = more signal, called active from +8 up or from −8 down

Q: With `CC(C)c1ccc(NN2C(C(O)c3ccc4c(c3)OCO4)C=CC3C(=O)N(c4ccccc4)C(=O)C32)cc1` (centres undefined) as the molecule, how does the z-score read?
A: The z-score was -0.791 (inactive).

Q: With `CN1C(=O)[C@@]2(CCC(=O)OC(C)(C)C)N=C(c3ccc(OCCCO)cc3)O[C@H]2c2ccccc21` as the molecule, how does the z-score read?
A: Its z-score is -1.04 (inactive).

Q: For `COC(=O)[C@@]1(Cc2ccc(F)cc2)[C@@H]2C(=CC(=O)[C@H]2CC(=O)C(=O)N(C)C)CN1C(=O)c1ccccc1`, which z-score is on record?
A: Its z-score is 1.69 (inactive).

Q: With `O=C(CS)NCCCCCNC(=O)[C@H]1C[C@H]2C(=O)N3CCC[C@H]3C(=O)N2[C@H]1c1cccc(OCCO)c1` as the molecule, how does the z-score read?
A: Its z-score is -0.358 (inactive).

Q: For `C=CCOC(=O)[C@H]1[C@@H]2C(=O)O[C@@H](c3ccccc3)[C@@H](c3ccccc3)N2[C@@H](c2ccc(OCCOC(=O)[C@H]3C[C@H]4C(=O)N[C@@H](Cc5ccccc5)C(=O)N4[C@H]3c3ccc(O)cc3)cc2)[C@]12C(=O)Nc1ccccc12`, which z-score is on record?
A: The z-score was 1.32 (inactive).

Q: With `COc1ccc([Si](C)(C)[C@@H]2[C@@H](CCO)O[C@]3(C(=O)N(Cc4ccc(NC(C)=O)cc4)c4ccccc43)[C@H]2C)cc1` as the molecule, how does the z-score read?
A: Its z-score is 1.6 (inactive).

Q: For `CCCCCN1CC=CC23O[C@@H]4C=CCOC(=O)[C@@H]4[C@H]2C(=O)N(CCCCCCO)[C@@H]3C1=O` (some centres undefined), which z-score is on record?
A: Its z-score is 0.428 (inactive).

Q: For `COC(=O)C1(C)C=C2C(=C(c3ccccc3)C(=O)C2C)CN1` (centres undefined), which z-score is on record?
A: The z-score was 0.558 (inactive).

Q: For `CC(C)N1CC=CC23O[C@@H]4C=CCCOC(=O)C4[C@H]2C(=O)N(CCCCCCO)[C@@H]3C1=O` (some centres undefined), which z-score is on record?
A: The z-score was 0.948 (inactive).

Q: Which z-score does the source give for `COc1ccc([Si](C)(C)[C@H]2[C@H](CCO)O[C@@]3(C(=O)N(Cc4cccc(NC(=O)[C@H](C)O)c4)c4ccccc43)[C@@H]2C)cc1` here?
A: The z-score was -0.321 (inactive).

Q: Which z-score does the source give for `COc1ccc(CCNC(=O)[C@@H]2c3ccccc3C(=O)N(c3ccc(C)cn3)[C@H]2c2ccc(CO)cc2)cc1` here?
A: The z-score was -0.742 (inactive).

Q: For `C=CCNC(=O)[C@H]1[C@@H]2C(=O)O[C@@H](c3ccccc3)[C@@H](c3ccccc3)N2[C@@H](c2ccc(O)cc2)[C@]12C(=O)N(C(=O)OCCOC)c1ccc(C#CC3=CCCCC3)cc12`, which z-score is on record?
A: The z-score was 0.107 (inactive).

Q: With `[N-]=[N+]=NCc1ccccc1[C@@H]1OC(c2ccc(OCCCO)cc2)=N[C@]1(Cc1ccccc1)C(=O)N1CCOCC1` as the molecule, how does the z-score read?
A: Its z-score is -0.833 (inactive).

Q: Which z-score does the source give for `CC(C)C[C@@H]1NC(=O)[C@H]2C[C@@H](C(=O)NCCCCCCN(C)C)[C@@H](c3cccc(OCCO)c3)N2C1=O` here?
A: Its z-score is -0.0693 (inactive).

Q: With `C=C(/C(=C/C[C@@H](OC(=O)c1ccncc1)c1ccc(OCCO)cc1)c1cnc2ccccc2c1)C(C)C` as the molecule, how does the z-score read?
A: Its z-score is -18.5 (active).

Q: For `CS(=O)(=O)CCOC(=O)C1=CC(CCCO)=CC(c2cccs2)N(Cc2cccc(OC(F)(F)F)c2)C=C1C(=O)OCCS(C)(=O)=O` (centres undefined), which z-score is on record?
A: The z-score was -3.44 (inactive).

Q: For `COCCCNC(=O)[C@]1(CCC(=O)OC(C)(C)C)N=C(c2ccc(OCCCO)cc2)O[C@@H]1c1ccccc1N=[N+]=[N-]`, which z-score is on record?
A: The z-score was -0.334 (inactive).

Q: For `Cc1ccc(C2CC=C(C(=O)O)CN2S(=O)(=O)c2ccc(C)cc2)cc1` (centres undefined), which z-score is on record?
A: The z-score was -0.0489 (inactive).

Q: Which z-score does the source give for `O=C1O[C@@H](c2ccccc2)[C@@H](c2ccccc2)N2[C@@H](c3ccc(OCCO)cc3)[C@]3(C(=O)Nc4ccccc43)[C@@H](C(=O)N3CCN(c4ncccn4)CC3)[C@H]12` here?
A: Its z-score is 0.944 (inactive).

Q: For `COCCOC(=O)N1C(=O)[C@@]2(c3cc(C#CCNC(N)=O)ccc31)[C@H](c1ccccc1OCCO)N1[C@H](c3ccccc3)[C@H](c3ccccc3)OC(=O)[C@H]1[C@@H]2C(=O)N1CCN(c2ncccn2)CC1`, which z-score is on record?
A: Its z-score is 0.353 (inactive).

Q: For `COCCOC(=O)N1C(=O)[C@@]2(c3cc(C#Cc4ccc(OC)cc4)ccc31)[C@H](C(=O)N1CCN(c3ncccn3)CC1)[C@H]1C(=O)O[C@H](c3ccccc3)[C@H](c3ccccc3)N1[C@@H]2c1ccc(OCCO)cc1`, which z-score is on record?
A: The z-score was 1.89 (inactive).

Q: With `CN(C)CCCNC(=O)[C@@H]1c2ccccc2C(=O)N(Cc2cc(F)cc(C(F)(F)F)c2)[C@H]1c1ccc(CO)cc1` as the molecule, how does the z-score read?
A: The z-score was -0.473 (inactive).

Q: With `CCCNC(=O)[C@@H]1c2ccccc2C(=O)N(c2ccc(C)cn2)[C@H]1c1ccc(CO)cc1` as the molecule, how does the z-score read?
A: The z-score was 0.325 (inactive).

Q: Which z-score does the source give for `CN1C(=O)C2C=CC(C(O)c3ccc(I)cc3)N(NC(=O)OC(C)(C)C)C2C1=O` (centres undefined) here?
A: The z-score was 0.9 (inactive).

Q: For `COC(=O)c1c(CC[C@@H](CO)NC(=O)N[C@H](Cc2ccccc2)Cn2cc(-c3ccccc3N)nn2)oc(C(C)=O)c1C(=O)OC`, which z-score is on record?
A: Its z-score is -1.2 (inactive).

Q: With `CCCC=C(CCC)[C@@H](NC(=O)c1ccc(-c2ccccc2)cc1)c1ccc(C(=O)OC)cc1` as the molecule, how does the z-score read?
A: The z-score was 1.44 (inactive).

Q: Which z-score does the source give for `COCC(=C=CC[C@@H](O)c1ccccc1OCCO)CCO` here?
A: Its z-score is -0.853 (inactive).

Q: Which z-score does the source give for `CC1CC/C=C\[C@H]2OC34C=CCN(C(C)C)C(=O)[C@H]3N(CCCO)C(=O)[C@@H]4C2C(=O)O1` (some centres undefined) here?
A: Its z-score is -0.404 (inactive).

Q: With `Cn1cccc1C(O)C1C=CC2C(=O)NC(=O)C2N1Nc1ccccn1` (centres undefined) as the molecule, how does the z-score read?
A: The z-score was 0.784 (inactive).

Q: Which z-score does the source give for `CCCC[C@H]1OB(O)C[C@H]2C1=C(C)C[C@H]1C(=O)N(C)C(=O)[C@H]12` here?
A: The z-score was -2.09 (inactive).

Q: With `Cc1ccc(S[C@]2(C(=O)NCC(F)(F)F)CC(=O)N(Cc3ccccc3Cl)[C@@H]2c2ccc(CO)cc2I)cc1` as the molecule, how does the z-score read?
A: The z-score was -3.36 (inactive).

Q: With `CC(C)NC(=O)[C@@H]1c2ccccc2C(=O)N(CC23CC4CC(CC(C4)C2)C3)[C@H]1c1ccc(CO)cc1` as the molecule, how does the z-score read?
A: Its z-score is -1.23 (inactive).

Q: With `CCc1cccc(NC(=O)O[C@H]2[C@H](OC(=O)Nc3ccc4c(c3)OCO4)[C@@H](OC(=O)Nc3ccc4c(c3)OCO4)[C@@H](OC)O[C@@H]2CO)c1` as the molecule, how does the z-score read?
A: Its z-score is 1.04 (inactive).

Q: For `CC(C)OC(=O)C=C1C[C@@H](c2ccc(C#N)cc2)O[C@@H](c2ccc(C#N)cc2)O1`, which z-score is on record?
A: The z-score was -0.709 (inactive).

Q: For `COC(=O)C1=CCC(c2cccc(Cl)c2)O1` (centres undefined), which z-score is on record?
A: The z-score was -3.58 (inactive).

Q: For `CCCC[C@@H](O)C1=C(C)C[C@H]2C(=O)N(Cc3ccccc3)C(=O)[C@H]2[C@H]1CO`, which z-score is on record?
A: Its z-score is -3.87 (inactive).
